Laboratory results published in PubChem BioAssay (NCATS).
Values joined by “and” are separate entries in the source; they are usually repeats but may differ in a detail not shown here. Equal values may be shown once. Inconclusive results are not listed. Active and inactive are the calls of the source. Unless noted, the call rests on the fitted dose curve; in most records, active means well fitted curve in either direction with a large enough effect (not every such curve was filed as active); inconclusive means small, poorly fitted or top-dose-only effect, or another doubt; inactive means flat fitted curve, though single readings scatter.

What was measured:
[1] = biological target: Lysosomal acid glucosylceramidase (Homo sapiens) (UniProt P04062); assay: Glucocerebrosidase-p2 (AID 348; in the data active means potency below about 10 µM; further: potency means the concentration at half of the fitted maximal effect); conditions: purified GBA, blue fluorogenic substrate, 40 min
How it was run: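 Normal human glucocerebrosidase (0.2 nM) with blue fluorogenic substrate (80 uM final) in citrate/phosphate pH 5.9 with 10mM sodium taurocholate, 0.01% tween-20; 40 min RT, NaOH/glycine stop; fluorescence Ex 365/Em 440; AC50 from a titration from 0.6 nM upwards.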

[2] = AP1 Signaling Pathway (AID 357); conditions: ME-180 AP-1-bla reporter, EGF-induced, beta-lactamase ratio, 5 h; at 7.69 µM (top of the series) unless noted; further: on the % scale 0 is the no-effect control and ±100 the full control effect
How it was run: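 AP-1-bla ME-180 cells with beta-lactamase reporter under AP-1 response element, stimulated with EC50 EGF; compounds titrated, 5 hours at 37 degrees Celsius. CCF4 read at 460/530 nm ratio; positive and negative modulators judged by AC50.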

[3] = biological target: Cytochrome P450 1A2 (Homo sapiens) (UniProt P05177); assay: p450-cyp1a2 (AID 410; calls by dose curve; further: potency means the concentration at half of the fitted maximal effect;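 on activity change, negative = inhibition: -100% = full effect of reference inhibitor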); conditions: recombinant CYP1A2, luciferin-ME demethylation, luminescence; series mostly up to 11.4 µM
How it was run: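 Read-out is luminescence from luciferin produced by CYP1A2 demethylation of Luciferin-ME (100uM, at Km). Detection reagent stopped the 60 min NADPH-dependent reaction; signals were normalized to 57 uM furafylline.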

[4] = Stat Signaling Pathway (AID 446); conditions: ME-180 SIE beta-lactamase reporter, IL-6 stimulated, 5 h;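 further: ME-180 cervical cancer cells given 40 pM IL-6 alongside compound; SIE-controlled beta-lactamase reporter measured as 460/530 nm FRET emission ratio; on the % scale 0 is the no-effect control and ±100 the full control effect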
How it was run: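 Normalization used AC90 stimulation (300 pM IL-6) and AC90 inhibition (125 nM pan-JAK inhibitor at 40 pM IL-6). The underlying signal is SIE-driven beta-lactamase in ME-180 cells after 5 h IL-6 exposure with compound.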

[5] = biological target: Glucocorticoid receptor (Homo sapiens) (UniProt P04150); assay: GR-GFP Redistribution (AID 450;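 active means compounds whose dose series gives a full or clear partial fitted curve of increased nuclear translocation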; further: potency means the concentration at half of the fitted maximal effect); conditions: U2OS GR-GFP nuclear translocation, laser cytometry, 2 h
[6] = biological target: Glucocorticoid receptor (Homo sapiens) (UniProt P04150); assay: GR-EFC Redistribution (AID 451; calls by dose curve; further: potency means the concentration at half of the fitted maximal effect); conditions: CHO-K1 GR-EFC translocation, beta-gal luminescence, 2 h
How it was run: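 CHO-K1 cells stably expressing nuclear-localized β-gal enzyme acceptor and GR fused C-terminally to the enzyme donor fragment; ligand-driven nuclear translocation restores β-gal by complementation. Compounds titrated up to 46 uM final, 2 h at 37 °C; luminescence read.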

[7] = biological target: Mitogen-activated protein kinase 10 (Mus musculus) (UniProt Q61831); assay: JNK3 AlphaScreen Assay (AID 530); conditions: JNK3 lysate, c-Jun phosphorylation; series mostly up to 11.4 µM;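 further: kinase came from lysate of stimulated human HepG2 cells; signal reports phosphorylation of biotinylated GST-cJun 1-79 at Ser73 with 10 µM ATP; on the % scale 0 is the no-effect control and ±100 the full control effect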
How it was run: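 Biotinylated GST-cJun(1-79) served as substrate for JNK3 in HepG2 lysates stimulated with IL-1beta and TNF-alpha. ATP was 10 uM final, pH 7.6. Ser73 phosphorylation was quantified by AlphaScreen (680 nm excitation).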

[8] = biological target: Cytochrome P450 2C9 (Homo sapiens) (UniProt P11712); assay: qHTS Assay for Inhibitors and Substrates of Cytochrome P450 2C9 (AID 883; active means well fitted curve in the direction sought with a large enough effect; an effect the other way counts as inactive or inconclusive; further: on the % scale 0 is the no-effect control and ±100 the full control effect; nearly all actives have a fitted effect of over 60% in size); conditions: recombinant CYP2C9, luciferin-H luminescence, 60 min; series mostly up to 11.4 µM
How it was run: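 A luminogenic readout tracked human CYP2C9 (10nM) converting deoxyluciferin (100uM, at KM) in 25mM KPO4 during 60 min at 37C with regenerated NADPH. Values normalized to 57uM sulphaphenazole as complete inhibition.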

[9] = biological target: Cytochrome P450 3A4 (Homo sapiens) (UniProt P08684); assay: qHTS Assay for Activators of Cytochrome P450 3A4 (AID 885; active means well fitted curve in the direction sought with a large enough effect; an effect the other way counts as inactive or inconclusive; further: nearly all actives have a fitted effect of over 65% in size); conditions: recombinant CYP3A4, Luciferin-PPXE luminescence, 60 min; series mostly up to 11.4 µM
How it was run: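 Human CYP3A4 dealkylates Luciferin-PPXE to luciferin, which luciferase detection converts to light. Substrate was at its KM (25uM), buffer 200mM KPO4, reaction 60 min at RT.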

[10] = biological target: Cytochrome P450 2C19 (Homo sapiens) (UniProt P33261); assay: qHTS Assay for Inhibitors and Substrates of Cytochrome P450 2C19 (AID 899; active means well fitted curve in the direction sought with a large enough effect; an effect the other way counts as inactive or inconclusive; further: potency means the concentration at half of the fitted maximal effect; nearly all actives have a fitted effect of over 60% in size); conditions: recombinant CYP2C19, luciferin-H EGE luminescence; series mostly up to 11.4 µM
How it was run: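 NADPH-dependent conversion of Luciferin-H EGE (10uM, at KM) by 5nM enzyme in 50mM KPO4, 60 min at 37C following 10 min compound preincubation. Stopped with luciferin detection buffer; luminescence read after 20 min.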

[11] = biological target: 3',5'-cyclic-AMP phosphodiesterase 4B (Homo sapiens) (UniProt Q07343); assay: qHTS Assay for Inhibitors of PDE-IV (AID 607; active means well fitted activation curve with a large enough effect in the main read-out, with a control signal flat, not every such curve was filed as active; further: % of control where 0% means no effect); conditions: HEK293 ACTOne CNG channel cells, membrane potential fluorescence; series mostly up to 22.9 µM
How it was run: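 HEK293 ACTOne cells with CNG channel (1000/well), endogenous PDE4; membrane potential dye, compounds up to 22.9 uM final. Fluorescence Ex 535/Em 590; RO 20-1724 (100 uM final) as reference.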

[12] = qHTS Assay for Identification of Small Molecule Agonists for Hypoxia Response Element Signaling Pathway (AID 914; active means well fitted activation curve with a large enough effect in the signal ratio, with a control signal flat, not every such curve was filed as active; the % refers to the signal ratio; further: % of control where 0% means no effect); conditions: ME-180 (cervical carcinoma) HRE-bla reporter, beta-lactamase ratio, CoCl2, 17 h; activation: stronger effect = higher value
How it was run: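 qHTS titration; ME-180 HRE-bla cells; EC50 CoCl2 co-treatment, 17 h at 37 degrees Celsius; CCF4 dye, ex 405nm, em 460nm and 530nm; %Activity from ratio; AC50.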

[13] = biological target: Cytochrome P450 2D6 (Homo sapiens) (UniProt P10635); assay: qHTS Assay for Inhibitors and Substrates of Cytochrome P450 2D6 (AID 891; active means well fitted curve in the direction sought with a large enough effect; an effect the other way counts as inactive or inconclusive; further: nearly all actives have a fitted effect of over 60% in size; further: potency means the concentration at half of the fitted maximal effect); conditions: recombinant CYP2D6, luciferin-ME EGE luminescence; series mostly up to 11.4 µM
How it was run: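 Luminescent read-out of luciferin formed by 5 nM human CYP2D6 demethylating 30 uM Luciferin-ME EGE (Km level) over 60 min at room temperature after NADPH regeneration addition. Data normalized to full inhibition by 1.43 uM quinidine.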

[14] = biological target: Cytochrome P450 3A4 (Homo sapiens) (UniProt P08684); assay: qHTS Assay for Inhibitors and Substrates of Cytochrome P450 3A4 (AID 884; active means well fitted curve in the direction sought with a large enough effect; an effect the other way counts as inactive or inconclusive; further: potency means the concentration at half of the fitted maximal effect; nearly all actives have a fitted effect of over 50% in size); conditions: recombinant CYP3A4, Luciferin-PPXE luminescence; series mostly up to 57.1 µM
How it was run: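 Luminescent readout of luciferin produced by CYP3A4 (20 nM) dealkylation of Luciferin-PPXE, 25 uM (its KM). NADPH-driven reaction ran 60 min at RT after 10 min compound preincubation; data scaled to 57 uM ketoconazole as 100% inhibition.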

[15] = NFAT Signaling Pathway (AID 444); conditions: Jurkat NFAT-bla M1, carbachol, beta-lactamase ratio, 5 h;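 further: carbachol stimulus at about its EC50 of 1 µM final; on the % scale 0 is the no-effect control and ±100 the full control effect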
How it was run: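 Jurkat cells carrying an NFAT-driven β-lactamase reporter and co-transfected muscarinic M1 receptor were treated with compound plus carbachol (1 uM final, an EC50 level) for 5 h at 37 °C. CCF4 loading followed for 1 h at RT; 460/530 nm ratio gave %activity.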

[16] = at 7.69 µM (top of the series) unless noted

Sequence of Cytochrome P450 2D6 (Homo sapiens) (P10635 whole entry, looked up): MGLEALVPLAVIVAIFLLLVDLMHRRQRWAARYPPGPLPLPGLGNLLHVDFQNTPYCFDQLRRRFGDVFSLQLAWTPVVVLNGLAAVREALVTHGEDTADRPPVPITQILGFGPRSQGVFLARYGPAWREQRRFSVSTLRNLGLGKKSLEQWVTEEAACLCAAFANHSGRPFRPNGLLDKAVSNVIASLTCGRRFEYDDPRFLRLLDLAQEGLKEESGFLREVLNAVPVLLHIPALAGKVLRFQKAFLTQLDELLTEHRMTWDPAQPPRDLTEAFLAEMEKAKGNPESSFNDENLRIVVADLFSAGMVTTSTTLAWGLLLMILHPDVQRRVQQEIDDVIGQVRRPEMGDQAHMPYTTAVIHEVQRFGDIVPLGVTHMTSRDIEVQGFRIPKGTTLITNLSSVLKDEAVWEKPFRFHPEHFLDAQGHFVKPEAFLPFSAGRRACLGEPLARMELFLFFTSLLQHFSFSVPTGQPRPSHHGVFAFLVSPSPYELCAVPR
Sequence of Cytochrome P450 1A2 (Homo sapiens) (P05177 whole entry, looked up): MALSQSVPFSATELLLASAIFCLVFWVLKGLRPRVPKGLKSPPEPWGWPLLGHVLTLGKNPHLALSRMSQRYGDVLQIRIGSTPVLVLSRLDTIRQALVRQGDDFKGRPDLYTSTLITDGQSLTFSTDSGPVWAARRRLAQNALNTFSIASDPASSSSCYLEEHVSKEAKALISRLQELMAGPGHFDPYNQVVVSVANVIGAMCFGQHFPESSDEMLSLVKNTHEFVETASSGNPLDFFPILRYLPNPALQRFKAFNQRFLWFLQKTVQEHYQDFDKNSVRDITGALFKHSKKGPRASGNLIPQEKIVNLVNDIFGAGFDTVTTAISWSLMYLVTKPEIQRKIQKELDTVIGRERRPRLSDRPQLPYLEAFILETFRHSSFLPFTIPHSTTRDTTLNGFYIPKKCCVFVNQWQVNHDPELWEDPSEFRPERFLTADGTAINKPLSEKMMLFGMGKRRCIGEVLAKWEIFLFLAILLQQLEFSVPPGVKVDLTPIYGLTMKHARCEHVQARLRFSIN
Sequence of 3',5'-cyclic-AMP phosphodiesterase 4B (Homo sapiens) (Q07343 whole entry, looked up): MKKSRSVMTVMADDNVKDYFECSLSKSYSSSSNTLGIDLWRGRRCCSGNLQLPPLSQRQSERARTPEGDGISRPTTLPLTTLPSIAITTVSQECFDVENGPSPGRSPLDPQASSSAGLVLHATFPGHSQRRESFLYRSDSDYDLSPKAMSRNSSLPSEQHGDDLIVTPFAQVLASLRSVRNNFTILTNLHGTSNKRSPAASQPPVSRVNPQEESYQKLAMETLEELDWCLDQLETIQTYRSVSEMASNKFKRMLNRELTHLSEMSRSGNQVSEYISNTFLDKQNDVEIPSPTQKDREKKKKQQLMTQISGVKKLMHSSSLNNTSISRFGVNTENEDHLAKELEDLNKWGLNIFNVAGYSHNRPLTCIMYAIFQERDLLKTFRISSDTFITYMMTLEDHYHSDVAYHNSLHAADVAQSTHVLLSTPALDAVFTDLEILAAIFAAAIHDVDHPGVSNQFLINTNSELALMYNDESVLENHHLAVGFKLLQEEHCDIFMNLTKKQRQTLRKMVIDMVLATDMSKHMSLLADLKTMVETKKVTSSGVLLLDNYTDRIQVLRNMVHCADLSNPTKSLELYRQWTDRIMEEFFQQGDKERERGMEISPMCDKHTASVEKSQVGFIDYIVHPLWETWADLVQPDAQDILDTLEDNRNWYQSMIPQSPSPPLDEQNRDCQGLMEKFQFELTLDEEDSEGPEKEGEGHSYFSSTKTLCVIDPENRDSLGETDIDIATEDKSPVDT
Sequence of Cytochrome P450 2C19 (Homo sapiens) (P33261 whole entry, looked up): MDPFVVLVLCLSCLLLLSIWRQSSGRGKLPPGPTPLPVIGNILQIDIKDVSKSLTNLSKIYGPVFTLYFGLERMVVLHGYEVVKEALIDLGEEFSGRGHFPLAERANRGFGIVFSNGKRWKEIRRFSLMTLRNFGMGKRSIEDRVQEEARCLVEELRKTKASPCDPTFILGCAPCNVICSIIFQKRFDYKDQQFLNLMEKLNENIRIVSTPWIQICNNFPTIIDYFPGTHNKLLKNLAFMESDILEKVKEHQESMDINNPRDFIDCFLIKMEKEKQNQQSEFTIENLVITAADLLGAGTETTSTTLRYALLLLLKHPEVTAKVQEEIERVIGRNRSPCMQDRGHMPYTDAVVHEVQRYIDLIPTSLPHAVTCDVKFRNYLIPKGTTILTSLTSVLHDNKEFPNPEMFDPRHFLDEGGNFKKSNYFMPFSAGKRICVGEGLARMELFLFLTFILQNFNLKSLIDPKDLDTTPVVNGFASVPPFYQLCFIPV
Sequence of Lysosomal acid glucosylceramidase (Homo sapiens) (P04062 whole entry, looked up): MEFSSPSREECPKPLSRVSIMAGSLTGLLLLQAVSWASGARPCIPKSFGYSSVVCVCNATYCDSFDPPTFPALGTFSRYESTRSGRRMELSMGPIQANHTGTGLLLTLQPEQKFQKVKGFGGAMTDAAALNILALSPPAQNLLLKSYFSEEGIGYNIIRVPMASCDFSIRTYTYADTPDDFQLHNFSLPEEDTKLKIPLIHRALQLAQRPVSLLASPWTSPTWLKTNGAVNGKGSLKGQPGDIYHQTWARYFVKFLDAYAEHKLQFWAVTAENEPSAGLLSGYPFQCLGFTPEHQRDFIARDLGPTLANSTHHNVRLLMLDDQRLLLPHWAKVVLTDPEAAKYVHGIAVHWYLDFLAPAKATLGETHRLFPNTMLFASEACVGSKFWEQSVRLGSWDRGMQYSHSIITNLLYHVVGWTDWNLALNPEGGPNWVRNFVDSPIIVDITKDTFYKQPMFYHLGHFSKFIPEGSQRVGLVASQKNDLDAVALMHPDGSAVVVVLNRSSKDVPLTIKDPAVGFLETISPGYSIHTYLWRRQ
Sequence of Cytochrome P450 3A4 (Homo sapiens) (P08684 whole entry, looked up): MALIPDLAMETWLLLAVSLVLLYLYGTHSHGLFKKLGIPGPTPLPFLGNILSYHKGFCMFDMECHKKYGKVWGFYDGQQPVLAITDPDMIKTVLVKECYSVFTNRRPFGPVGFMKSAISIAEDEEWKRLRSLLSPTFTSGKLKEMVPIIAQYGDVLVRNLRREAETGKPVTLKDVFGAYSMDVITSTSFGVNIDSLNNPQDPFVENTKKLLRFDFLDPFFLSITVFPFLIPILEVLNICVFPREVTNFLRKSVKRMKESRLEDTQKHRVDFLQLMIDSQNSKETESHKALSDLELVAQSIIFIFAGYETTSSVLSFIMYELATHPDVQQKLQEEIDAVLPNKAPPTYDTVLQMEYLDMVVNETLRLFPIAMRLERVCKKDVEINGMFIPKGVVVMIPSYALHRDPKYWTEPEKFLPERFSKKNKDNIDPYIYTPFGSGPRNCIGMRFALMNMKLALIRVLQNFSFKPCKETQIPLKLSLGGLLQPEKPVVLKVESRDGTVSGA
Sequence of Glucocorticoid receptor (Homo sapiens) (P04150 whole entry, looked up, the tested form may be a part): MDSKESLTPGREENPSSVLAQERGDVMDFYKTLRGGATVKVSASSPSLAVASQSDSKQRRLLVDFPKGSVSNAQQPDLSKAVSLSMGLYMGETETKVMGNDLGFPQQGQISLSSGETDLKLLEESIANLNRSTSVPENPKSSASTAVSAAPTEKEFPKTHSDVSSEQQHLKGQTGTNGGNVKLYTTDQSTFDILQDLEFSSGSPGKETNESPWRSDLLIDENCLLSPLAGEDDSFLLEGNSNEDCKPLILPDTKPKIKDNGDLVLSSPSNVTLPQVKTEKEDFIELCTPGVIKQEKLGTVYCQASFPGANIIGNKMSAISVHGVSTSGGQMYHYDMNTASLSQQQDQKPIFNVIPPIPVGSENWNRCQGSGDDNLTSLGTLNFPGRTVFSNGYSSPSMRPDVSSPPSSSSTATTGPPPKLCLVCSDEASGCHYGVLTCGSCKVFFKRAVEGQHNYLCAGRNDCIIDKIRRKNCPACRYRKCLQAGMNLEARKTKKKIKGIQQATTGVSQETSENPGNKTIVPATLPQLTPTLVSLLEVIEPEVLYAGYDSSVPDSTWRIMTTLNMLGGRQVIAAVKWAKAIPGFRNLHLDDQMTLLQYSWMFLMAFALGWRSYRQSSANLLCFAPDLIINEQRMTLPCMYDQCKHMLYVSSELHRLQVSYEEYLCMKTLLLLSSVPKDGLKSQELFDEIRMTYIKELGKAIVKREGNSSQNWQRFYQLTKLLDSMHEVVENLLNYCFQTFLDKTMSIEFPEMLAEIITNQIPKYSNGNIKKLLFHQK
Sequence of Cytochrome P450 2C9 (Homo sapiens) (P11712 whole entry, looked up): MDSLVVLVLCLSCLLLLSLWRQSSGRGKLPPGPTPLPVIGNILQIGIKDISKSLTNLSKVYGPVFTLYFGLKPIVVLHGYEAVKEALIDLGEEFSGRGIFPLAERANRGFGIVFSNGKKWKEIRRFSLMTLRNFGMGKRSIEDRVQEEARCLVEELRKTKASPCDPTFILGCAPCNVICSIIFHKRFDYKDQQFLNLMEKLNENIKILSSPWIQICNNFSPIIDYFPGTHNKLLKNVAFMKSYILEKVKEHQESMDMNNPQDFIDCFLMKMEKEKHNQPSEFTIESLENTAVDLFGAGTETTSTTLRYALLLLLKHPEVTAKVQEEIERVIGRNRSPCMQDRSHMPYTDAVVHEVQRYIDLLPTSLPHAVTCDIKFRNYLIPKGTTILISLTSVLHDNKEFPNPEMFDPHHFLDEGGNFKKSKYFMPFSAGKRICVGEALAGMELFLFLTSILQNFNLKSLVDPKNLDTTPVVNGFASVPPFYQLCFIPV

COc1ccc2c(Cc3c4ccccc4cc4ccccc34)cncc2c1O
active: Potency [3] 0.126 µM | Potency [10] 2.51 µM
inactive: Potency [1] > 11.4 µM | activity change, negative = inhibition [2] 9.25% | activity, negative = inhibition [4, 16] -0.764% | Potency [5] > 46 µM | Potency [6] > 9.22 µM | Potency [7] | Potency [8] | Potency [9]

O=C(O)[C@@H]1[C@H](C(=O)O)[C@H]2C(=O)C=C[C@H]1N2Cc1ccccc1
inactive: Potency [1] > 11.4 µM | activity change, negative = inhibition [2] -5.73% | activity change, negative = inhibition [3] -3.9% [at 2.29 µM] | Potency [5] > 46 µM | Potency [6] > 9.22 µM | Potency [7] | Potency [11]

O=[N+]([O-])c1ccc2c(c1)S(=O)c1ccccc1-2 (stereo not drawn)
active: Potency [3] 0.2 µM
inactive: Potency [1] > 11.4 µM | activity change, negative = inhibition [2] 11.5% | activity, negative = inhibition [4, 16] -13.7% | Potency [5] > 46 µM | Potency [6] > 9.22 µM | Potency [7] | Potency [11] | activation [12] -10.8%

Clc1ccc(Cl)c(SCCCN2CCNCC2)c1
active: Potency [3] 0.501 µM | Potency [13] 2.51 µM
inactive: Potency [1] > 11.4 µM | activity change, negative = inhibition [2] 3.23% | activity, negative = inhibition [4, 16] -0.882% | Potency [5] > 46 µM | Potency [6] > 9.22 µM | Potency [7] | Potency [11]

O=C(O)/C(=C\c1ccncc1)c1cccc2ccccc12
active: Potency [3] 3.98 µM | Potency [10] 2.51 µM
inactive: Potency [1] > 11.4 µM | activity change, negative = inhibition [2] -1.57% | activity, negative = inhibition [4, 16] 7.21% | Potency [5] > 46 µM | Potency [6] > 9.22 µM | Potency [7] | Potency [11]

COc1ccc2nc(NCN3C(=O)c4ccccc4C3=O)sc2c1
active: Potency [3] 3.98 µM | Potency [10] 2.51 µM
inactive: Potency [1] > 11.4 µM | activity change, negative = inhibition [2] 2.48% | activity, negative = inhibition [4, 16] 10.9% | Potency [5] > 46 µM | Potency [6] > 9.22 µM | Potency [7] | Potency [11]

CC1(C)N=C(N)N=C(N)N1CCCCc1ccccc1
inactive: Potency [1] > 11.4 µM | activity change, negative = inhibition [2] 7.1% | activity change, negative = inhibition [3] -4.3% [at 2.29 µM] | activity, negative = inhibition [4, 16] 0.495% | Potency [5] > 46 µM | Potency [6] > 9.22 µM | Potency [7] | Potency [11]
active: Potency [13] 3.16 µM

O=C(Nc1ccc2ncccc2c1)Nc1ccc2ncccc2c1
inactive: Potency [1] > 11.4 µM | activity change, negative = inhibition [2] -16.2% | activity change, negative = inhibition [3] -28.5% [at 2.29 µM] | activity, negative = inhibition [4, 16] -14.3% | Potency [5] > 46 µM | Potency [6] > 9.22 µM | Potency [7] | Potency [11] | activation [12] -12.2%

CC1(C)N=C(N)N=C(N)N1c1cccc(CSc2ccccc2)c1
inactive: Potency [1] > 11.4 µM | activity change, negative = inhibition [2] -4.06% | activity change, negative = inhibition [3] -17.2% [at 2.29 µM] | activity, negative = inhibition [4, 16] 2.13% | Potency [5] > 46 µM | Potency [6] > 9.22 µM | Potency [7] | Potency [11]
active: Potency [13] 0.251 µM

c1ccc2c(c1)-c1ccccc1C2N1CC2CCC(CC2)C1
inactive: Potency [1] > 11.4 µM | activity change, negative = inhibition [2] 22.5% | activity, negative = inhibition [4, 16] 17.6% | Potency [5] > 46 µM | Potency [6] > 9.22 µM | Potency [11]
active: Potency [3] 0.501 µM

CC(C)(C)NCC[C@@H](O)c1cc(C(F)(F)F)nc2c(C(F)(F)F)cccc12
inactive: Potency [1] > 11.4 µM | activity change, negative = inhibition [2] 9.95% | activity change, negative = inhibition [3] -9.9% [at 2.29 µM] | activity, negative = inhibition [4, 16] -4.67% | Potency [5] > 46 µM | Potency [6] > 9.22 µM | Potency [7] | Potency [11]
active: Potency [13] 0.316 µM

Clc1ccc2c(NCCNC3CCCCC3)ccnc2c1
active: Potency [13] 3.16 µM
inactive: Potency [1] > 11.4 µM | activity change, negative = inhibition [2] 5.59% | activity change, negative = inhibition [3] -10.2% [at 2.29 µM] | activity, negative = inhibition [4, 16] 3.49% | Potency [5] > 46 µM | Potency [6] > 9.22 µM | Potency [7]

O=[N+]([O-])c1ccc(C2=Nn3c(nnc3-c3ccc(Cl)cc3)SC2)o1
inactive: Potency [1] > 11.4 µM | activity change, negative = inhibition [2] 22.7% | activity, negative = inhibition [4, 16] -6.24% | Potency [5] > 46 µM | Potency [6] > 9.22 µM | Potency [7] | Potency [11]
active: Potency [3] 0.158 µM | Potency [10] 2.51 µM

CC1CCN(CC(=O)N2c3ccccc3Sc3cc4ccccc4cc32)CC1
active: Potency [3] 3.98 µM | Potency [14] 3.98 µM | Potency [13] 3.98 µM | Potency [10] 3.16 µM
inactive: Potency [1] > 11.4 µM | activity change, negative = inhibition [2] 28.3% | activity, negative = inhibition [4, 16] 9.28% | Potency [5] > 46 µM | Potency [6] > 9.22 µM | Potency [7] | Potency [9]

Cc1cn([C@H]2C[C@H](O)[C@@H](COC(N)=O)O2)c(=O)[nH]c1=O
inactive: Potency [1] > 11.4 µM | activity change, negative = inhibition [2] 2.02% | activity change, negative = inhibition [3] -14.6% [at 2.29 µM] | activity, negative = inhibition [4, 16] 6.97% | Potency [5] > 46 µM | Potency [6] > 9.22 µM | Potency [7] | Potency [11] | Potency [13]

C[C@H](Oc1ccc(Oc2cnc3ccc(Cl)cc3n2)cc1)C(=O)O
inactive: Potency [1] > 11.4 µM | activity change, negative = inhibition [2] -24.4% [at 38 µM] | activity change, negative = inhibition ([15]; at 7.69 µM (top of the series)) 8.25% | activity change, negative = inhibition ([15]; at 38 µM (top of the series)) 7.14% | activity, negative = inhibition ([4]; at 7.69 µM (top of the series)) -19.5% | activity, negative = inhibition ([4]; at 38 µM (top of the series)) -10.1% | Potency [5] > 46 µM | Potency [6] > 46 µM and > 9.22 µM | Potency [7] | Potency [11]
